Reference: PubChem BioAssay (EPA / NIEHS)
Results filed as inconclusive are left out. The source made the active and inactive calls. The calls were made as follows: active = hit-call score of the fitted dose curve at least 0.9, where 1 is the maximum; inconclusive = response in the unintended direction; inactive = score below 0.9.

The compounds below were run against Nuclear receptor subfamily 1 group I member 2 (Homo sapiens) (UniProt O75469) (assay: ATG_PXR_TRANS: Attagene TRANS-FACTORIAL HepG2 Assay for human Pregnane X Receptor (PXR) (AID 2283008)).
Nuclear receptor subfamily 1 group I member 2 (Homo sapiens), sequence (O75469 whole entry, looked up, the tested form may be a part): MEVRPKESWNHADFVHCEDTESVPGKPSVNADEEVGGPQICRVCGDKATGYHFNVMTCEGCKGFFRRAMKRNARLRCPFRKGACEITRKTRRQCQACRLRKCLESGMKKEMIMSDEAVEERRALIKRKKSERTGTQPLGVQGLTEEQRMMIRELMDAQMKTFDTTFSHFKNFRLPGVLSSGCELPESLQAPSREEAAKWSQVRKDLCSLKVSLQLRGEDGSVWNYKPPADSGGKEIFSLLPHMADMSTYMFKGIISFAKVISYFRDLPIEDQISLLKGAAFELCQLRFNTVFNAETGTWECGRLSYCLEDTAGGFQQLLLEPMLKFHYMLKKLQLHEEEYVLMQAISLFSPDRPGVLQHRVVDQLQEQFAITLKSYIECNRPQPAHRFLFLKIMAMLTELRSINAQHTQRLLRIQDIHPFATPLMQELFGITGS
How it was run: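 Read-out is fluorescence of labelled reporter cDNA fragments separated by capillary electrophoresis after RT-PCR and HpaI digestion. Source: HepG2 cells carrying PXR-GAL4/UAS reporter constructs, treated 24 h; activity fitted upward relative to DMSO.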

Compound | AC50 | outcome
Clc1ccc2c(c1)C(N1CCNCC1)=Nc1ccccc1O2 | 44.1 µM (active) | 
COc1cc2ncnc(Nc3cccc(Cl)c3)c2cc1OC |  | inactive
O=C1CCCCCCCCCCCCCCO1 | 48.3 µM (active) | 
CC1CCC(C(C)CS)CC1S (stereo unspecified) | 2.84 µM (active) | 
O=c1cc(-c2ccccc2)oc2cc(O)cc(O)c12 |  | inactive
C[C@H]1C[C@@H]2[C@H]([C@@H](O)C[C@@]3(C)[C@H]2CC[C@]3(O)C(=O)CO)[C@@]2(C)C=CC(=O)C=C12 |  | inactive
CCn1c2ccccc2c2cc(N)ccc21 | 4.67 µM (active) | 
C=CC(C)(O)CCC=C(C)CCC=C(C)C (stereo unspecified) | 3.93 µM (active) | 
CC(C=O)Cc1ccc(C(C)C)cc1 (stereo unspecified) |  | inactive
NCCNCCN |  | inactive
C#C[C@]1(O)CC[C@H]2[C@@H]3CCC4=Cc5oncc5C[C@]4(C)[C@H]3CC[C@@]21C | 5.38 µM (active) | 
Cc1ccc(Nc2ccc(O)c3c2C(=O)c2ccccc2C3=O)cc1 |  | inactive
O=C1CCCCCCCCCCOCCCCO1 |  | inactive
CC(C)(COC(=O)c1ccccc1)COC(=O)c1ccccc1 |  | inactive
CCCc1c(OCCCOc2ccc(OCC(=O)O)cc2)ccc(C(C)=O)c1O | 26.6 µM (active) | 
C=C(C)C(=O)O[C@H]1C[C@@H]2CC[C@@]1(C)C2(C)C | 31.6 µM (active) | 
COC(=O)Cc1cccc2ccccc12 |  | inactive
c1ccc2c(c1)c1cccc3ccc4cccc2c4c31 |  | inactive
CNCCCC12CCC(c3ccccc31)c1ccccc12 |  | inactive
Nc1cc([N+](=O)[O-])ccc1O |  | inactive
CCCCCC(CO)CCC (stereo unspecified) |  | inactive
